Assay outcomes deposited in PubChem BioAssay by University of Kansas High Throughput Screening Laboratory.
Only some compounds are listed: those with a hit (about 3.5% of all), similar ones and a draw of the others.
Pf apPOL block: Pf-apPOL inhibitors, biochemical, fluorescence | inhibition, % at 10 µM | Recombinant Pf-apPOL, molecular beacon fluorescence, 1.5 h | Plasmodium falciparum apicoplast DNA polymerase (apPOL) | AID 1794808, 2022 | 210,000 tested, 0.25% active
mHTT-CaM PPI inh: mutant huntingtin-calmodulin interaction inhibitors – biochemical, AlphaScreen, primary screen; P42858; AlphaScreen His-mHTT/GST-CaM binding, luminescence; inhibition, % at 15 µM; 190,000 tested, 3.6% active; AID 1671202, 2021;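 note: 0% = both proteins with DMSO and 100% = one protein alone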
The depositor's hits bear a star; i = inactive; . = no result given; ! = not confirmed by another sample. Cut-off read from the data, not from the text of the source: active = inhibition above about 50%; inactive = the rest.

SMILES | Pf apPOL block | mHTT-CaM PPI inh
COc1ccc(Oc2coc3cc(OCc4ccc(F)cc4)ccc3c2=O)cc1 | -8 | 3
N#Cc1nc(COc2ccc(Br)cc2)oc1N1CCCCC1 | -3 | 51*
O=C(Nc1cccc(Cl)c1Cl)c1cnn2c(C(F)(F)F)cc(-c3ccco3)nc12 | 2 | 5
S=c1[nH]nc(C2CCCCC2)n1/N=C\C=C\c1ccco1 | . | i
Cc1ccc(C)c(Cc2c(C)nc3c(C(=O)NC(C)C)cnn3c2C)c1 | -9 | 79*
CC1=C(C(=O)Nc2cccc(C(F)(F)F)c2)C(c2ccccc2)C2=C(CC(C)(C)CC2=O)N1 (centres undefined) | 1 | 92*
Cn1nc(C(=O)NCc2ccc(Cl)cc2)c2c1CCN(C(=O)c1cccc(F)c1)C2 | 2 | 31
c1ccc(C2=NNC(c3ccccc3)=NN2)cc1 | 99*! | 24
CN1CCN(CC2CCCCC2)CC1 | 14 | 0
Cc1cccc[n+]1C1C(c2ccc([N+](=O)[O-])cc2)C(C#N)=C(C(C#N)C#N)NC1(O)C1CC1 (centres undefined) | -1 | 1
CC(CC(F)(F)F)C(=O)NC1CCc2[nH]c3ccc(Br)cc3c2C1 (centres undefined) | -3 | 34
Cn1cc2c3c(cccc31)CN(C(=O)Cc1ccccc1Cl)CC2 | -3 | 50*
O=C(CN1C(=O)C(c2ccc(Cl)cc2)=NC12CCCCC2)Nc1cccc(F)c1 | -6 | 76*
COc1ccc(OC)c(NC(=O)CC(NCC(C)O)C(=O)O)c1 (centres undefined) | -3 | -1
FC(F)Oc1ccccc1C1CC(c2ccc(I)cc2)Nc2ncnn21 (centres undefined) | -3 | 53*
COC(CNC(=O)c1c[nH]n2c(=O)c(Cl)c(C)nc12)OC | -9 | 5
CC(=O)OC[C@H](NC(=O)[C@H](Cc1c[nH]c2ccccc12)NC(=O)OC(C)(C)C)[C@@H]1O[C@H](n2cc(CN)c(=O)[nH]c2=O)[C@@H](OC(C)=O)[C@H]1OC(C)=O | -1 | 26
CC(=O)N1CCN(CC(=O)N2N=C(c3ccccc3)CC2c2ccc(C)cc2)CC1 (centres undefined) | -5 | 64*
CC(C)C(=O)Nc1cccc(NC(=O)COc2ccc([N+](=O)[O-])cc2)c1 | -1 | 0
Cn1cc(C(=O)NCc2ccc(N3CCCCC3)cc2)c2cccnc21 | -7 | 25
COc1ccc(CCNc2ccc(C)cc2)cc1 | -4 | 71*
COc1ccc(/C=C2\SC(=O)N(CCN)C2=O)cc1OC | -1 | 4
COc1ccccc1C1CC(c2ccc(I)cc2)Nc2ncnn21 (centres undefined) | -8 | 41
Cc1ccccc1/C=C1\Sc2ccccc2N(CC(=O)NCCC(C)C)C1=O | -15 | -8
CN(C)CCNC(=O)c1ccc(S(=O)(=O)N2CCCC2)cc1 | 55* | -5
SMILES | Pf apPOL block | mHTT-CaM PPI inh
O=C(C1CCN(C2CCN(C(=O)C3CCCCC3)CC2)CC1)N1CCOCC1 | -1 | -8
Cc1cccc(-c2nc3n(n2)C(c2ccc(O)cc2)C2=C(CC(C)(C)CC2=O)N3)c1 (centres undefined) | -2 | 7
Oc1ccccc1C1CC(c2ccc3c(c2)OCO3)NC(c2cccc(F)c2)N1 (centres undefined) | -5 | 6
Cn1c(C2CCN(C(=O)NCc3ccc(F)cc3)CC2)cc(=O)n2nccc12 | 1 | -8
COCCCNC(=O)c1ccc2c(c1)NC(=O)C(N1CCCC1)S2 (centres undefined) | -16 | 1
CCN(CC)S(=O)(=O)c1ccc(-c2csc(C)n2)s1 | -8 | .
O=c1oc2ccc(NS(=O)(=O)c3cccs3)cc2s1 | 4 | 9
COc1cc(/C=C2/C(=O)N(c3cccc(Cl)c3)N=C2C)cc(Br)c1O | -2 | 78*
COc1ccc(OC)c(S(=O)(=O)NCCC2CCN(C(=O)c3ccc(C)cc3)CC2)c1 | -6 | 63*
CS(=O)(=O)c1cc(C(F)(F)F)cc(S(C)(=O)=O)c1S(C)(=O)=O | -1 | .
O=C1CCCC2=C1C(c1cccnc1)Nc1ccc(C(=O)c3ccccc3)cc1N2 (centres undefined) | -2 | 10
O=C(C1CCN(Cc2c(F)cccc2Cl)CC1)N1CCc2ccccc2C1 | -10 | 7
O=C(c1cc(-c2ccccc2F)no1)N1CCCC1c1cccc(F)c1 (centres undefined) | 0 | -25
Cn1c2c(c3ccccc31)CN(C(=O)c1cccs1)CC2 | 13 | 100*
Cc1ccc(C2C=C(c3cccc(Br)c3)Nc3ncnn32)cc1 (centres undefined) | -8 | 14
COc1cc(N2CN=c3s/c(=C\C=C\c4ccccc4)c(=O)n3C2)cc(OC)c1OC | -6 | 55*
CCN(Cc1ccccc1)Cc1ccccc1[N+](=O)[O-] | -8 | -22
COc1cc(/C=C/[N+](=O)[O-])cc(Cl)c1OCc1cccc(C(=O)O)c1 | -4 | 57*
CCC(=O)N1CCc2c(c(C(=O)NCc3cccc(C)c3)nn2C)C1 | 30 | 26
NNc1ncc([N+](=O)[O-])c2nc[nH]c12 | . | 100*
O=C(NCCC1=CCCCC1)c1csc(Nc2ncccn2)n1 | -6 | -11
O=C(COc1ccccc1Cl)Nc1ncc(S(=O)(=O)c2ccc([N+](=O)[O-])cc2)s1 | 1 | 21
O=C(Nc1sc2c(c1C(=O)Nc1ccc(Br)cc1)CCCCC2)c1cccnc1 | 6 | 3
Nc1ccc(C(=O)Nc2ccccc2)c(N)c1 | -12 | 95*
CCN1CCN(C(=O)C2CC(c3cc(OC)ccc3OC)=NO2)CC1 (centres undefined) | -5 | -4
SMILES | Pf apPOL block | mHTT-CaM PPI inh
COc1ccccc1CC(=O)N1CCCn2nc(-c3cccc(C)c3)cc2C1 | -7 | 38
CCCC1CCc2c(sc(NC(=O)c3ccncc3)c2C(N)=O)C1 (centres undefined) | 66* | -5
COc1ncc(C(=O)NCCc2ccccc2)cn1 | -4 | -4
COC(=O)c1cccc(C(=O)N2CCN(c3cc(Cl)ccc3C)CC2)n1 | -2 | 97*
NS(=O)(=O)c1ccc(NC(=O)CC(CC(=O)O)c2ccccc2)cc1 (centres undefined) | 4 | .
O=C(/C=C1\Sc2ccccc2N(Cc2ccc(F)cc2)C1=O)NCCc1ccccc1 | 10 | -16
COc1ccc(-c2csc(Nc3ccc(N)cc3)n2)cc1 | -2 | 88*
CCOc1ccc(N2CCn3c2nnc(C(=O)NCC2CCCO2)c3=O)cc1 (centres undefined) | -3 | -14
Cc1ccc(Cn2cc(CCC(=O)NCc3ccccn3)c3ccccc32)cc1 | -18 | 78*
COc1cccc(NS(=O)(=O)c2cccc3cccnc23)c1 | -3 | 0
COc1cccc(C(=O)Oc2coc(CSc3nccc(C)n3)cc2=O)c1OC | -6 | 34
Cc1ccc(C2CC(C(F)(F)F)n3nc(C(=O)NCCc4ccccc4)cc3N2)cc1 (centres undefined) | 5 | 39
COc1ccccc1C1N(c2ccc(Cl)c(Cl)c2)C(=O)N2CCCN12 (centres undefined) | -2 | 100*
Cc1ccc(F)cc1S(=O)(=O)NCCC1CCN(C(=O)c2ccc(F)cc2)CC1 | -2 | 34
COc1cc(/C=C2\C(=O)NC(=O)N(c3ccc(C)cc3)C2=O)cc(Cl)c1O | 1 | 4
N#CC1=C(N)C(C#N)(C#N)C(c2cccc(F)c2)C2CCCC=C12 (centres undefined) | -3 | 23
COCc1nc(N2CCN(C(=O)C3CC3)CC2)c2c3c(sc2n1)CCCC3 | -1 | 19
